Compound activity as filed in PubChem.
IDE exosite FP = exo-site inhibitors of human IDE, primary screen, biochemical, fluorescence anisotropy, probe displacement. purified IDE, FL-6b probe fluorescence polarization; stronger effect = lower value. z-score at 20 µM. 6.3% of 17,000 active. AID 1259349, 2017;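 active = z-score of -3 or lower, meaning strong loss of probe binding signal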;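 note: His-tagged human IDE residues 42-1019 made in E. coli with 30 nM FL-6b probe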
Target sequence (P14735 42-1019 limits assumed): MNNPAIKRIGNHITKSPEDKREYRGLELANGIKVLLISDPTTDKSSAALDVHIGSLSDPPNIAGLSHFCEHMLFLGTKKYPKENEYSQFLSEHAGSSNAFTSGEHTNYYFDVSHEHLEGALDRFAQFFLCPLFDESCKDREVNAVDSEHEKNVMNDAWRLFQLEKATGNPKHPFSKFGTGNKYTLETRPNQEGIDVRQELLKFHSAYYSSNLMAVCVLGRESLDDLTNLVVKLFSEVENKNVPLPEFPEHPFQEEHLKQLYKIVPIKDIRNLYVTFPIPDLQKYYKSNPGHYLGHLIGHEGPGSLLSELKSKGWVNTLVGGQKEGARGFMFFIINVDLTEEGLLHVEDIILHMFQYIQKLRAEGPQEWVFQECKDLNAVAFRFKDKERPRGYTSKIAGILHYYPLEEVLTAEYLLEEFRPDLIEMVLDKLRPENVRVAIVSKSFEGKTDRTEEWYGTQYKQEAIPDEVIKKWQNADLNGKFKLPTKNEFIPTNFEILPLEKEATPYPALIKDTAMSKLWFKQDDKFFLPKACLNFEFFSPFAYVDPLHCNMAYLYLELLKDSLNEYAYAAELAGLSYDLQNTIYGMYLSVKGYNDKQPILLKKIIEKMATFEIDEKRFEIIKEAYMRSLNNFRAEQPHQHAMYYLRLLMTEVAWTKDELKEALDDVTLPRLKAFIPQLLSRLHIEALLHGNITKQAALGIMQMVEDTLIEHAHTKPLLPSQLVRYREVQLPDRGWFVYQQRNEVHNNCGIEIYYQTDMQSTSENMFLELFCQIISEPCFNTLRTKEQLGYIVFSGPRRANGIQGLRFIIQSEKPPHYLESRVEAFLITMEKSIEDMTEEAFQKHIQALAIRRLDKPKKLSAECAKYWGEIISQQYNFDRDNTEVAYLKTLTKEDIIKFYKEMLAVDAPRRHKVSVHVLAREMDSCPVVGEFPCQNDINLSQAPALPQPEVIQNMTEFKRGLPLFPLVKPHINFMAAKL
* = called active by the depositor; ! = not active in a repeat. Shown is part of a subset that was picked to be rich in hits.

SMILES	IDE exosite FP
N#C[C@@H]1[C@H](c2ccc(-c3ccccc3F)cc2)[C@@H](CO)N1C(=O)C1CCC1	-0.297
N#C[C@H]1[C@@H](c2ccc(C#Cc3ccccc3F)cc2)[C@H](CO)N1C(=O)C1CCC1	0.223
COCC(=O)N1CC(=O)N2[C@@H](CO)[C@@H](c3ccc(Br)cc3)[C@@H]2C1	4.05
O=C(C1CCCCC1)N1CC(=O)N2[C@H](C1)[C@@H](c1ccc(-c3cccnc3)cc1)[C@@H]2CO	-0.832
Cc1ccccc1-c1ccc(C2[C@@H]3CN(S(=O)(=O)c4cn(C)cn4)C[C@H]2N3)cc1 (stereo partly drawn)	-5.27*
O=C(Nc1cccc(F)c1)N1CC(=O)N2[C@H](CO)[C@H](c3ccc(C#Cc4cccnc4)cc3)[C@H]2C1	4.22
CCCC(=O)Nc1ccc2c(c1)OC[C@@H](C)N(S(=O)(=O)c1cn(C)cn1)C[C@H](C)[C@H](OC)CN(C)C2=O	2.27
CC(C)CC#Cc1ccc([C@@H]2[C@@H](CO)N3C(=O)CN(C(=O)NC(C)C)C[C@@H]23)cc1	4.88
COc1cccc(NC(=O)N2CC(=O)N3[C@H](CO)[C@@H](c4ccc(C5=CCCC5)cc4)[C@@H]3C2)c1	3.47
COc1cccc(-c2ccc(C3[C@@H]4CN(C(=O)C5CCOCC5)C[C@H]3N4)cc2)c1 (stereo partly drawn)	-7.13*!
Cc1ccc(S(=O)(=O)Nc2ccc3c(c2)CC(=O)N([C@@H](C)CO)C[C@H](C)[C@H](CN(C)S(=O)(=O)c2ccccc2)O3)cc1	-0.0879
COCC#Cc1ccc([C@@H]2[C@@H](CO)N3C(=O)CN(C(=O)CN4CCOCC4)C[C@@H]23)cc1	0.15
N#C[C@@H]1[C@@H](c2ccc(-c3ccccc3)cc2)[C@@H](CO)N1C(=O)Cc1ccncc1	-3.97*
O=C(c1ccc2c(c1)OCO2)N1CC(=O)N2[C@H](CO)[C@H](c3ccc(-c4ccccc4)cc3)[C@@H]2C1	3.08
O=C(CC1CC1)N1CC(=O)N2[C@H](CO)[C@H](c3ccc(C#Cc4ccccc4)cc3)[C@@H]2C1	-10*
O=C(Nc1ccc(F)cc1)N1CC(=O)N2[C@H](CO)[C@H](c3ccc(C#Cc4cccnc4)cc3)[C@H]2C1	0.579
CCC(=O)N1CC(=O)N2[C@H](CO)[C@H](c3ccc(C#Cc4cccc(OC)c4)cc3)[C@@H]2C1	-8.73*
CN(C)C(=O)c1cccc(-c2ccc([C@@H]3[C@H](C#N)N(C(=O)C4CC4)[C@H]3CO)cc2)c1	3.48
COc1cccc(-c2ccc([C@@H]3[C@H]4CN(C(=O)C5CCC5)CC(=O)N4[C@H]3CO)cc2)c1	-9.32*
Cc1ccc(-c2ccc([C@@H]3[C@@H](CO)N4CCCCN(C(=O)c5ccncc5)C[C@H]34)cc2)cc1	2.83
COCC(=O)N1CC(=O)N2[C@H](CO)[C@H](c3ccc(C#CC4CC4)cc3)[C@H]2C1	0.221
O=C(CN1CCOCC1)N1CC(=O)N2[C@H](C1)[C@H](c1ccc(C3=CCCCC3)cc1)[C@@H]2CO	-0.859
O=C(c1ccccn1)N1[C@@H](CO)[C@@H](c2ccccc2)C12CN(Cc1ccccc1F)C2	0.846
CS(=O)(=O)N1[C@@H](C#N)[C@H](c2ccc(-c3ccccc3F)cc2)[C@@H]1CO	-5.18*
COc1ccc(C#Cc2ccc([C@H]3[C@H]4CN(C(=O)Nc5ccccc5)CCCCN4[C@H]3CO)cc2)cc1	1.31
SMILES	IDE exosite FP
COC(=O)c1ccc(CN2CC(=O)N3[C@@H](CO)[C@@H](c4ccc(-c5cccnc5)cc4)[C@@H]3C2)cc1	0.478
Cc1ccccc1-c1ccc([C@@H]2[C@H]3CN(S(C)(=O)=O)CCCCN3[C@H]2CO)cc1	-5.16*
O=C(CN1CCOCC1)N1CCCCN2[C@H](CO)[C@H](c3ccc(-c4ccccc4F)cc3)[C@@H]2C1	-0.000576
CCC(=O)N1CCCCN2[C@@H](CO)[C@H](c3ccc(C#Cc4cccnc4)cc3)[C@@H]2C1	-5.36*
CO[C@@H]1CN(C)C(=O)c2cc(NC(=O)c3ccc(Oc4ccccc4)cc3)ccc2OC[C@H](C)NC[C@@H]1C	-7.97*
O=C(c1cccc(F)c1)N1CCCCN2[C@H](C1)[C@@H](c1ccc(-c3cccnc3)cc1)[C@@H]2CO	0.887
O=C(NC[C@H]1[C@@H](c2ccccc2)[C@H](CO)N1C(=O)C1CCC1)NC1CCCC1	1.32
COc1ccccc1-c1ccc([C@H]2[C@H](C#N)N(C(=O)C3CC3)[C@H]2CO)cc1	-10.2*
O=C(C1CCC1)N1CC(=O)N2[C@H](C1)[C@@H](c1ccc(-c3cccnc3)cc1)[C@@H]2CO	-1.72
C[C@H](CO)N1C[C@H](C)[C@H](CN(C)C(=O)NC2CCCCC2)OCCCC[C@H](C)Oc2ccc(N(C)C)cc2C1=O	0.36
O=C(Nc1ccccc1)N1CCCCN2[C@@H](CO)[C@@H](c3ccc(C#Cc4cccnc4)cc3)[C@@H]2C1	4.1
C[C@@H]1CN([C@H](C)CO)C(=O)c2cc(NC(=O)Nc3ccc(C(F)(F)F)cc3)ccc2O[C@@H](C)CCCCO[C@@H]1CN(C)S(=O)(=O)c1ccc(Cl)cc1	0.688
O=C(C[C@@H]1CC[C@H]2[C@@H](COC[C@@H](O)CN2Cc2cc(F)ccc2F)O1)NCc1ccc(Oc2ccccc2)cc1	0.185
CCCC#Cc1cnc2c(c1)C(=O)N([C@@H](C)CO)C[C@H](C)[C@H](CN(C)C(=O)Nc1cc(F)ccc1F)O2	0.961
COc1cccc(-c2ccc([C@H]3[C@H]4CN(Cc5cncnc5)CCCCN4[C@H]3CO)cc2)c1	-2.03
O=C(c1ccccn1)N1CC(=O)N2[C@H](CO)[C@@H](c3ccc(C#CCc4ccccc4)cc3)[C@@H]2C1	-0.00488
COCCN(C[C@H]1N[C@H](CO)[C@@H]1c1ccc(-c2ccc(F)cc2)cc1)C(C)=O	1.5
C[C@H](CO)N1C[C@H](C)[C@H](CN(C)C(=O)[C@H](Cc2ccccc2)N(C)C)OCc2ccccc2-c2c(n(C)c3ccccc23)C1=O	-1.3
CC(C)CC#Cc1ccc([C@@H]2[C@H](CO)N3C(=O)CN(C(=O)c4cccc(F)c4)C[C@@H]23)cc1	1.25
COc1ccccc1NC(=O)N1CCCCN2[C@H](C1)[C@H](c1ccc(C#Cc3ccccc3)cc1)[C@@H]2CO	1.25
COCC(=O)N(C)C[C@@H]1[C@@H](c2ccccc2)[C@H](CO)N1C(=O)Cc1ccncc1	0.345
COc1cccc(S(=O)(=O)N2CCCCN3[C@H](CO)[C@H](c4ccc(-c5cccnc5)cc4)[C@H]3C2)c1	1.12
O=C(CN1CCOCC1)N1CCCCN2[C@H](CO)[C@@H](c3ccc(Br)cc3)[C@@H]2C1	1.12
COCC(=O)N(C)C[C@H]1[C@H](c2ccccc2)[C@H](CO)N1C(=O)Cc1cccnc1	4.02
O=C(O)C[C@@H]1C[C@@H]2c3cc(NC(=O)Nc4ccc(C(F)(F)F)cc4)ccc3O[C@@H]2[C@H](CO)O1	0.211
SMILES	IDE exosite FP
CCCC#Cc1ccc([C@@H]2[C@H]3CN(C(=O)Nc4ccc(F)cc4)CC(=O)N3[C@H]2CO)cc1	4.27
COc1ccc(-c2ccccc2[C@H]2[C@@H](C#N)N(C(=O)C3CCOCC3)[C@H]2CO)cc1	2.04
CCCC#Cc1ccc2c(c1)[C@@H]1[C@@H](CCN1S(=O)(=O)c1ccccc1C)[C@@H](CO)N2	2.36
CCN(C[C@H]1N[C@H](CO)[C@H]1c1ccc(-c2ccccc2)cc1)C(=O)COC	0.856
O=C(c1cccc(F)c1)N1CC(=O)N2[C@@H](CO)[C@@H](c3ccc(-c4ccccc4F)cc3)[C@@H]2C1	-1.15
C/C=C/c1ccc([C@@H]2[C@@H](CO)N3C(=O)CN(Cc4ccc(C)cc4)C[C@@H]23)cc1	1.18
Cc1cccc(-c2ccc([C@H]3[C@@H](CO)N4CCCCN(C(=O)c5ccncc5)C[C@@H]34)cc2)c1	-1.74
Cn1cnc(S(=O)(=O)N2CCCCN3[C@@H](CO)[C@@H](c4ccc(-c5ccccc5)cc4)[C@@H]3C2)c1	-5.56*
